Results on 62 compounds are retold here after ChEMBL document CHEMBL3988442, “University of Dundee, Small-Polar-MMV Screening Library” (2021).

The subject of the test is Plasmodium falciparum. As to the kind of experiment: Calibr Malaria Delayed Death Assay SOP. It is filed as functional, organism-based. Details: scale not given: in the data most compounds retested in dose-response had high values. To be noted: concentration 4.99e-06 (unit not given; other assays of the set use mol/L).

Values joined by “and” are separate entries in the source; they are usually repeats but may differ in a detail not shown here. Equal values may be shown once. Out of some 38,000 compounds screened, about 1,200 (3.2%) showed an effect of 50% or more. The median lay at about -58%. Many of the other results were omitted from the sample, so strong results are more common in it than they were.

As to `CCN1CCC(CNC(=O)C2(c3ccc(F)cc3)CC2)C1` (configuration not stated), the “Percent Effect” value was 28.54%.
With `COc1c(F)cc(-c2cccc3c2OC(CN)C3)cc1F` (configuration not stated), the “Percent Effect” value is reported as 35.23%.
Same read-out and setting: the figure for `CCC(=O)NC(c1ccc(C)cc1)c1cccc(S(C)(=O)=O)c1` (configuration not stated) is -119.8%.
As to `CC(=O)N1CCN(C(=O)NCCc2ccc(Cl)s2)CC1`, the “Percent Effect” value is -108.8%.
The same measure, in the same setting: the figure for `Cc1cc(C)c(CNC(=O)NCC2Cc3ccccc3O2)c(=O)[nH]1` (configuration not stated) is -144.1%.
On the same count and under the same terms, in the case of `Cc1cccc(C2CCCN(C(=O)c3ccncc3)C2)n1` (configuration not stated) it was -31.2%.
As to `O=C(Cc1ccccc1)C1CCCN(Cc2cncn2C2CCCC2)C1` (configuration not stated), the “Percent Effect” value is listed as 56.54%.
On the same count and under the same terms, in the case of `CN(C)CC1CSCCCN1S(=O)(=O)Cc1cccc(F)c1` (configuration not stated) it was 58.19%; in that of `NCC1Cc2cccc(-c3ccc(O)c(F)c3)c2O1` (configuration not stated), 82.73%; in that of `CCCN1CCC(CNC(=O)C2(c3ccccc3)CCC2)C1` (configuration not stated), 65.3%.
Take `COCCn1cncc1CN1CCC(C(C)=O)(c2ccccc2)CC1`: the “Percent Effect” value is on record as -24.83%.
With `CCc1nccn1C1CCCN(C(=O)c2cncn2-c2ccccc2)C1` (configuration not stated), the “Percent Effect” value (4.99 µM) is -131.8% and -127.1%.
`CCc1ccc(C(=O)N2CC(C(=O)NC(C)C)C3(CCOCC3)C2)cc1` (configuration not stated): the “Percent Effect” value was -34.39%.
Regarding `OCCCN1CCc2[nH]nc(C(c3ccccc3)c3ccccc3)c2C1`, the “Percent Effect” value is 71.73%.
Regarding `Cc1cccc(CN2CC[C@@H]3[C@@H]2CCN3C(=O)c2cc(C)oc2C)n1.O=C(O)C(F)(F)F`, the “Percent Effect” value is -98.87%.
The same measure, in the same setting: in the case of `FC(F)(F)c1n[nH]c2c1CN(CCc1ccccn1)CC2` it was -42.86%; in that of `O=C(CCN1CCc2[nH]nc(C(F)(F)F)c2C1)Nc1ccccc1`, -17.85%.
On the same count and under the same terms, the figure for `Cc1ccsc1C(O)CNC(=O)Cc1ccc(S(=O)(=O)C(C)C)cc1` (configuration not stated) is 0.3509%.
Same read-out and setting: in the case of `COc1cc(N2C[C@@H]3COC[C@@H](Cc4nc(C)no4)[C@@H]3C2)ncn1` it was -87.35%; in that of `CC(O)CN1CCc2[nH]nc(C(c3ccccc3)c3ccccc3)c2C1` (configuration not stated), 40.85%; in that of `COc1cc(-c2cccc3c2OC(CN)C3)cc(OC)c1OC` (configuration not stated), 46.68%.
For the compound `CCOCCC(=O)N1CCN(CC(C)O)CC1` (configuration not stated), the “Percent Effect” value is listed as -101.9%.
As for `O=C(O)C(F)(F)F.O=C(O)C(F)(F)F.O=C1N(Cc2cccnc2)CCC12CCCN(c1ncccn1)C2` (configuration not stated), the “Percent Effect” value was -131.5%.
`CNC(=O)c1ccc2c(c1)C1(CCN(CC3CC3)CC1)C(=O)N2.O=C(O)C(F)(F)F`: the “Percent Effect” value is on record as -45%.
As to `Cn1cc(N2CC3(CCN(Cc4cccnc4)CC3)OCC2=O)cn1.O=C(O)C(F)(F)F.O=C(O)C(F)(F)F`, the “Percent Effect” value was found to be -71.74%.
In the case of `CC1(c2ccccc2)CCC(=O)N(CCN2CCOCC2)C1` (configuration not stated), the “Percent Effect” value is listed as -51.4%.
Take `CN1CCC(c2cccc(Cc3ccccc3)n2)CC1`: the “Percent Effect” value came to -0.8146%.
The same measure, in the same setting: the figure for `CC1(c2ccccc2)CCCN(Cc2cncn2C2CCCC2)C1` (configuration not stated) is 90.6%.
Same read-out and setting: the figure for `CS(=O)(=O)C1CCN(S(=O)(=O)Cc2cccc(F)c2)CC1` is -94.28%; for `CN1CCC(c2cccc(Cc3ccc(C(F)(F)F)cc3)n2)CC1` it is 50.24%; for `CN(C)CC1CSCCCN1S(=O)(=O)Cc1ccc(C(F)(F)F)cc1` (configuration not stated) it is 9.215%.
Same read-out and setting: the figure for `CS(=O)(=O)c1cncnc1C1CCCNC1.Cl` (configuration not stated) is -139%; for `CCCN1CCC(CNC(=O)C2(c3cccc(C)c3)CC2)C1` (configuration not stated) it is -64.24%; for `CCNC(=O)c1c2c(N3CCN(C)CC3)ncnc2n2ccccc12` it is -74.14%.
As for `CN(Cc1ccncc1)C1COC2(CCN(Cc3ccco3)CC2)C1.O=C(O)C(F)(F)F.O=C(O)C(F)(F)F.O=C(O)C(F)(F)F` (configuration not stated), the “Percent Effect” value is -70.95%.
The same measure, in the same setting: the figure for `COc1ncc(CN2CCC3(CCCN(CC4CCCCC4)C3)C2)cn1` (configuration not stated) is -65.28%; for `Cc1ccc(C(O)CNC(=O)NCc2c(C)cc(C)[nH]c2=O)cc1` (configuration not stated) it is -76.06%; for `CN(C)CC1CSCCCN1C(=O)c1ccc(C(C)(C)C)cc1` (configuration not stated) it is 0.9343%.
The same measure, in the same setting: the figure for `Fc1ccc(Cc2cccc(C3CCN(C4CCOCC4)CC3)n2)cc1` is 38.56%; for `COCCN1CCCC12CCN(Cc1cncn1C)CC2.O=C(O)C(F)(F)F.O=C(O)C(F)(F)F` it is -15.64%.
On to `Cc1cccc(OC2CCN(S(=O)(=O)Cc3cccc(F)c3)CC2)n1`, for which the “Percent Effect” value is recorded as -131.9%.
The same measure, in the same setting: the figure for `[O-][S+](CCN1CCc2[nH]nc(C(F)(F)F)c2C1)c1ccccc1` (configuration not stated) is -19.45%.
With `CC1(c2ccccc2)CCCN(Cc2cncn2C2CC2)C1` (configuration not stated), the “Percent Effect” value is 67%.
With `Cc1ccc(C(=O)N2C[C@@H]3CCCO[C@@H]3[C@H](N(C)Cc3ccco3)C2)o1.O=C(O)C(F)(F)F`, the “Percent Effect” value is listed as -32.67%.
With `Cn1ncnc1CNC(=O)N(CCCO)C1CCc2ccccc21` (configuration not stated), the “Percent Effect” value was -16.9%.
The same measure, in the same setting: in the case of `CCN1CCO[C@@H]2CN(C(=O)NCc3ccccc3)CC[C@@H]2C1` it was -134.2%; in that of `COCCCC1(C(=O)O)CCCN(C(=O)c2ccc(Cl)cc2F)C1` (configuration not stated), -104.4%.
Same read-out and setting: the figure for `Cc1cc(C)cc(C2(C(=O)NCC3CCN(CC(F)(F)F)C3)CC2)c1` (configuration not stated) is -75.87%; for `Cn1nc2c(cc1=O)CN(Cc1nc(N)c3ccccc3n1)CC2` it is -169.7%.
The same measure, in the same setting: in the case of `COC1CCN(C(=O)C2CCCC2)CC(=O)N(C)c2ccccc21` (configuration not stated) it was -134%.
On to `COCCN1CCC(CNC(=O)C2(c3ccccc3)CCC2)C1` (configuration not stated), for which the “Percent Effect” value is recorded as -3.533%.
The same measure, in the same setting: in the case of `COc1ccc(-c2cccc3c2OC(CN)C3)cc1F` (configuration not stated) it was 62.39%.
On the same count and under the same terms, the figure for `O=C(C1CCCN(Cc2cccnc2)C1)N1CCc2sccc2C1` (configuration not stated) is -120.1%.
As to `OCCN1CCc2[nH]nc(C(c3ccccc3)c3ccccc3)c2C1`, the “Percent Effect” value came out at 59.95%.
The same measure, in the same setting: in the case of `CC1CN(C(=O)Nc2cc(C(F)(F)F)c[nH]c2=O)CC(C)(C)O1` (configuration not stated) it was -36.51%.
As for `COCCn1cncc1CN1CCCC(C)(c2ccccc2)C1` (configuration not stated), the “Percent Effect” value is 61.23%.
With `Cc1nc(-c2cccnc2)ncc1C(=O)N1CCCC(N(C)C)CC1` (configuration not stated), the “Percent Effect” value is -60.09%.
Take `COc1cc(-c2cccc3c2OC(CN)C3)ccc1O` (configuration not stated): the “Percent Effect” value is on record as 37.76%.
Still for that read-out and setting: the figure for `O=C(C1CCCN(Cc2ccccc2)C1)N1CCc2sccc2C1` (configuration not stated) is 11.44%; for `O=S(=O)(NCC(O)c1ccc2c(c1)CCO2)c1ccccc1F` (configuration not stated) it is -109.3%; for `CN(C)CC1CSCCCN1S(=O)(=O)c1ccc(C(F)(F)F)cc1` (configuration not stated) it is 60.28%.
Take `CC1(c2ccccc2)CCCN(C(=O)c2ccn3nnnc3c2)C1` (configuration not stated): the “Percent Effect” value is reported as -91.8%.
